Screening results: PubChem, several laboratories
In the library only some 10% were active in any assay of this set; here they are far more common.
INS promoter inh: TRM-6 insulin promoter activity inhibition | TRM-6 cells (human fetal islet line), insulin promoter-eGFP reporter, imaging; reporter expression induced with tamoxifen | 0.9% of 130,000 active | inhibition, % at 2 µM;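 active = inhibition above the mean plus 3 SD, with well images judged a real hit on visual review, cut at about 60% in these data, passing the limit was not always enough; inconclusive = inhibition over the cutoff but images rejected on review; inactive = inhibition not above the cutoff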
ROMK mod: modulators of human ROMK potassium channel. P48048. Tet-inducible ROMK, thallium flux fluorescence; actives lie on both sides. B-score at 10 µM. 2% of 130,000 active. AID 1918;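 active = signal ratio slope over the read window, or its plate-corrected B-score, at least 3 SD from the plate mean, either direction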;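 also: B-score of the F/F0 ratio slope over 7 to 12 s after thallium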
Target sequence (P48048 whole entry, looked up): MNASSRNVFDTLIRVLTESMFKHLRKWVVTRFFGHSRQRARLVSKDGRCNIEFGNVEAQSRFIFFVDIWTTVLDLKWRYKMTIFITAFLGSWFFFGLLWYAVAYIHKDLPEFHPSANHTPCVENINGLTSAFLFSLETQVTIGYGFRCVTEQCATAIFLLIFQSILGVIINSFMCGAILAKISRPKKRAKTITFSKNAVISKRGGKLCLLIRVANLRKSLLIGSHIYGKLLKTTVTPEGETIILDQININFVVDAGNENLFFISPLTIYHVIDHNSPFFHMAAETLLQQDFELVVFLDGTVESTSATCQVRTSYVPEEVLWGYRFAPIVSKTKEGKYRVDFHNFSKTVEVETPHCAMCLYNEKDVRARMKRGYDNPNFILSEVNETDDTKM
HCT116 bCat-KO: beta-catenin-lacking colon tumor cell growth suppression | AID 818 | 1.5% of 140,000 active | HCT116 beta-catenin knockout viability, CellTiter-Glo, 60 h; stronger effect = lower value | viability, % at 10 µM;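 active = viability at or under a set limit, the compound median less 4 SD, cut at about 6% in these data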;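 also: 0% = Hyamine 1622 control at 20 µM and 100% = untreated cell control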
p97 ATPase inh: inhibitors of human p97 ATPase | recombinant p97 ATPase, Kinase-Glo ATP luminescence, 3 h | inhibition, % at 8 µM | 0.42% of 220,000 active | AID 1481; in the data active = inhibition above about 15%;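 also: 0% = DMSO vehicle and 100% = wells lacking enzyme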
L major viab: inhibitors of Leishmania major promastigote growth; Leishmania major promastigotes, resazurin fluorescence viability; inhibition, % at 10 µM; 9% of 200,000 active; in the data active = inhibition above about 50%;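 also: promastigotes grown with compound for 44 hours at 28 °C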
HCT116 PTEN-null: PTEN-deleted cell growth suppression. 1.2% of 140,000 active. HCT116 PTEN-null viability, CellTiter-Glo, 60 h; stronger effect = lower value. AID 827. viability, % at 10 µM;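 active = viability at or below a set limit, 4 SD under the median of all tested compounds, cut at about 3.7% in these data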;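 also: PTEN knockout HCT116 line with beta catenin targeted HCT116 as companion control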
ROMK hit retest: confirmation of human ROMK potassium channel modulators; 54% of 3,000 active; normalized thallium flux (F/F0 slope) at 10 µM; AID 1917; ROMK thallium flux, fluorescence ratio; stronger effect = lower value; shares compounds with ROMK mod;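 active = Flux at 10 µM at least 3 SD below or above vehicle control mean in one or both replicates; inconclusive = no clear call, values can overlap the other calls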
* hit, by the source's call; ? = inconclusive; . = not tested or not shown.

SMILES	INS promoter inh	ROMK mod	HCT116 bCat-KO	p97 ATPase inh	L major viab	HCT116 PTEN-null	ROMK hit retest
CCSC1(SCC)N=C(N)C2(C#N)C(c3ccc(F)cc3)C12C#N (centres undefined)	-15	.	81	4	7	92	?
Cc1cc(C)n(-c2nc3nonc3nc2Nc2cccc(C)c2C)n1	.	-3.9*	96	4	-4	90	0.053*
Cc1ccc2c(C(=O)N3CCN(c4ccccc4)CC3)cc(-c3cccnc3)nc2c1C	.	1.9*	.	-5	45	.	0.078
Cc1ccc(N2CC(O)=C(c3nc4ccccc4c(=O)[nH]3)C2=N)cc1C	14	.	.	5	18	.	.
CN(C)CC/C=C1/c2ccccc2COc2ccccc21	.	.	.	-2	.	.	.
CCCCC(=O)Nc1ccc(C(=O)Nc2ccc(OC)cc2[N+](=O)[O-])cc1	.	.	93	2	-7	92	0.035*
CCCCOC(=O)C1CCC[C@@H](C)N1 (some centres undefined)	-28	.	110	-3	-1	103	0.079
CC1(C)CNC(=O)c2sc(NC(=O)c3ccccc3Cl)nc2C1	.	-0.32	.	7	-5	.	0.076
COc1ccc(C2=C(SC)CC2=NC(C)(C)C)cc1	-6	-4.7*	96	-4	6	97	0.046*
Cc1ccc(C(=O)N/N=C\c2ccc([N+](=O)[O-])o2)cn1	.	.	.	0	.	.	.
CCOC(=O)c1cnc2c(-c3ccccc3)c(C)nn2c1N	-13	1.3	101	5	-4	101	.
CC(C)CCNC(=O)C(c1ccc(O)cc1)N(C(=O)C1COc2ccccc2O1)c1cccc(O)c1 (centres undefined)	.	-2.7*	.	3	-9	.	0.055*
N#Cc1c(N)n(CCOC(=O)c2cccc(Br)c2)c2nc3ccccc3nc12	7	-1.4	97	-8	1	87	0.089
CC(C)Cc1nc(N2CCN(C(=O)c3ccco3)CC2)c(C#N)c2c1CCC2	8	-2.9	73	-3	51*	73	0.067*
COc1ccc(-c2[nH]c(-c3ccccc3)nc2SCC(=O)Nc2nccs2)cc1	-38	-1.9	81	8	42	77	.
CN(O)/C=N/C(=S)Nc1ccc(Cl)cc1Cl	.	2.4*	.	1	3	.	0.08
O=C(Nc1ccc([N+](=O)[O-])cc1)C1CC1(c1ccccc1)c1ccccc1 (centres undefined)	.	.	73	-4	2	66	.
Cc1cnc2ncc3sccc3c2c1	-27	-3.6*	88	1	-1	98	0.059*
NC(=O)C1CCN(C(=O)Nc2csc3ccccc23)CC1	.	.	.	4	.	.	.
Nc1nn(-c2ccccc2)c(N)c1N=Nc1cccc(F)c1	.	3.4*	.	5	.	.	0.086
O=C(NNc1nc(N2CCOCC2)nc(N2CCOCC2)n1)Nc1ccc(Cl)cc1	.	-1.2	.	1	7	.	.
COc1ccc(NS(=O)(=O)c2ccc(Cl)c(C(=O)O)c2)cc1S(=O)(=O)N1CCCCC1	29	.	.	9	-5	.	.
CSC1=NC(C(Cl)(Cl)Cl)N=C(c2ccc(C)cc2)N1 (centres undefined)	.	2.7*	.	0	-1	.	0.1*
COc1cccc(NC(=S)N2CCN(c3ccccn3)CC2)c1	-11	0.27	89	2	12	99	.
NS(=O)(=O)c1ccc(NC(=O)COc2ncnc3sccc23)cc1	.	.	.	12	.	.	.
SMILES	INS promoter inh	ROMK mod	HCT116 bCat-KO	p97 ATPase inh	L major viab	HCT116 PTEN-null	ROMK hit retest
CCn1c(CCNC(=O)c2ccc(OC)cc2)nnc1SCC(=O)Nc1ccccc1F	-10	-0.22	.	0	-5	.	.
CC1=NOC(=O)/C1=C/c1ccc(O)cc1	-8	-3.7*	.	5	12	.	0.048*
Cc1ccc(N2C(N)=C(C#N)C(c3cc(CN4CCOCC4)cs3)C3=C2CC(C)(C)CC3=O)cc1 (centres undefined)	.	1.1	.	0	48	.	.
Cn1c(C2CCCCC2)nc2c1c(=O)[nH]c(=O)n2Cc1ccccc1	.	3.2*	.	1	7	.	0.098*
COc1cc(-c2nc3cnccn3c2Nc2ccc(C)cc2)ccc1O	11	-3.4*	46	3	20	39	0.066*
N/C(=N\OC(=O)c1ccccc1Cl)c1ccccc1	23	.	85	4	0	89	.
CN(C)c1ccnc(NCc2ccccc2)c1C#N	43	.	99	0	1	98	.
CN(C)c1ccc(/C=C(\C#N)C(=O)c2ccccc2)cc1	.	.	.	-2	.	.	0.066*
COc1ccccc1NC(=S)N1CCNC(=O)C1CC(=O)Nc1cccc(C)c1 (centres undefined)	.	.	.	4	.	.	.
CCN1CCN(CCNC(=O)c2ccc3c(c2)N(Cc2ccc(F)cc2)C(=O)/C(=C/c2ccccc2)S3)CC1	0	-3.1*	.	1	101*	.	0.073
Cc1nc(SCC(=O)O)c(C#N)c2c1CCCC2	.	1.7	.	5	.	.	.
COc1ccc(-c2cc(C(=O)O)c3c(C)nn(-c4ccccn4)c3n2)cc1	14	.	83	5	-6	99	.
COCCn1nnnc1CN(CCc1ccccc1)Cc1cc2cc(OC)ccc2[nH]c1=O	-53	-1.7	.	-5	14	.	.
O=C(NCc1cccnc1)/C(=C/c1ccc(-c2cccc(C(F)(F)F)c2)o1)NC(=O)c1ccccc1	-56	-5.1*	41	4	84*	32	0.054*
O=C(NC1CCCCC1)C(c1ccco1)N(CCc1ccccc1)C(=O)C(F)(F)F (centres undefined)	66	-0.27	71	-6	8	70	.
CCC(C)(C)n1nnnc1CN(Cc1cccs1)Cc1cc2cc(OC)ccc2[nH]c1=O	.	.	60	.	.	56	.
Cc1sc2ncnc(SCC(=O)NNC(=O)COc3cccc4ccccc34)c2c1C	.	-1.5	100	5	-12	93	.
CCCCC(=O)OCC(=O)Nc1ccc(C)c(F)c1	.	-0.86	.	6	-1	.	.
O=C(Nc1ccccc1)Nc1nnc(CSCc2ccccc2Cl)s1	3	.	37	3	-5	38	.
CCCC(=O)Nc1ccc(Cc2ccc(NC(=O)CCC)c(C(=O)O)c2)cc1C(=O)O	8	0.11	.	0	-11	.	.
COCC(=O)O[C@]1(CCN(C)CCCc2nc3ccccc3[nH]2)CCc2cc(F)ccc2[C@@H]1C(C)C	.	.	.	.	.	.	0.061*
CCOc1ccc(-n2c(SCc3cc(=O)oc4cc(C)ccc34)nnc2-c2cccnc2)cc1	29	0.0059	66	1	19	74	.
CC(C)N1CCN(Cc2nc(-c3ccccc3)cs2)CC1CCO (centres undefined)	.	-0.041	.	0	3	.	.
Cn1cccc1/C=C1\SC(=S)N(NC(=O)c2ccccc2)C1=O	36	-2.7*	84	1	10	93	0.06*
